In the library only some 9.3% were active in any assay of this set; here they are far more common.
HCMV antiviral: blocks human cytomegalovirus replication | AID 1259415 | activity change, negative = inhibition, % at 57.5 µM | hit rate 4.5% among 410,000 | HFF cells, HCMV-luciferase reporter, 72 h; stronger effect = lower value; in the data active = activity change below about -60%; inconclusive = no clear call, values can overlap the other calls; inactive = above about -39%
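Luciferase read-out from HCMV-luciferase-infected HFFs (MOI 1 PFU/cell) 72 h post infection at 37C; compounds added after 16 h cell attachment; activity normalized between buffer-only basal and Salinomycin (10uM) inhibitor controls.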
HCV inh: inhibitors of hepatitis C virus infection; Huh7.5.1 HCVcc-Cre infection, luciferase reporter, 44 h; Potency, µM (series often up to 41.8 µM), most hits filed as inhibitors; hit rate 3.4% among 340,000; AID 651820
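Infectious HCV cell culture screen: compound-treated cells (1,000/well, pre-plated 4 h) are infected with HCVcc-Cre at roughly 0.5 moi and grown 44 h. Infection is quantified by luciferase signal after 15 min substrate incubation at room temperature.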
Vaccinia mCherry: vaccinia inhibition (mCherry reporter); Vaccinia virus mCherry reporter infection, fluorescence; Potency, µM (top dose mostly 36.5 µM), actives largely listed as inhibitors; hit rate 0.63% among 310,000; calls by dose curve; tested in A549 cells; note: nearly all actives have a fitted effect of over 35% in size
Vaccinia Venus: vaccinia inhibition (Venus reporter) | Vaccinia virus Venus reporter expression, fluorescence | Potency, µM (titrated, usually from 36.5 µM), hits mostly inhibitors | hit rate 0.46% among 330,000; calls by dose curve; tested in A549 cells; note: nearly all actives have a fitted effect of over 30% in size
Sm TGR inh: S. mansoni TGR enzyme inhibition. Q962Y6. Potency, µM (series often up to 114 µM), actives largely listed as inhibitors. AID 485364. purified TGR, DTNB reduction, TNB absorbance 405 nm. hit rate 3% among 360,000; note: nearly all actives have a fitted effect of over 60% in size
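TGR 20 nM + NADPH 100 uM (dispensed conc.), cpd preinc 15 min RT; start with NADPH (500 uM addition) then DTNB (15 mM addition). Kinetic TNB absorbance, 405 nm filter. Four-parameter Hill fit across titration.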
FMDV antiviral: blocks foot and mouth disease virus. FMDV antiviral cell-based qHTS. hit rate 1.2% among 410,000. Potency, µM (titrated, usually from 57.9 µM), actives largely listed as inhibitors. AID 1159524; calls by dose curve; tested in HEK293T cells; note: read-out not given here; nearly all actives have a fitted effect of over 45% in size
Hits are given with their value; 0 = inactive; ? = inconclusive; - = not tested or not shown; [ ] = another dose, or the depositor's remark. Unless noted, calls come from the whole dose curve; as a rule, active = well fitted curve in the direction sought with a large enough effect; inconclusive = small, poorly fitted or top-dose-only effect, or another doubt; inactive = no such curve, though single readings can be large; an effect the other way counts as inactive or inconclusive.

SMILES	HCMV antiviral	HCV inh	Vaccinia mCherry	Vaccinia Venus	Sm TGR inh	FMDV antiviral
COc1cccc(C(=O)OCC(=O)c2ccc(S(=O)(=O)N3CCCCC3)cc2)c1OC	-99.6	0	0	0	0	?
CN(CC(=O)N1CCCC1)S(=O)(=O)c1cccc(Cl)c1	0	0	0	0	0	0
CCOc1ccccc1NC(=O)CCS(=O)(=O)c1cccs1	0	0	0	0	56µM	0
Cc1ccc(NC(=O)CSc2nc3n[nH]c(C)c3c(=N)n2-c2cccc(C)c2)cc1	0	-	0	?	0	0
O=S(=O)(c1ccc(Oc2ccccc2)cc1)N1CCOCC1	0	?	-	-	0	?
COc1ccc(OCC(O)CN2C(=O)c3ccccc3C2=O)cc1 (stereo not given)	0	0	0	0	0	0
CCOC(=O)C1CCCN(C(=O)c2cccc([N+](=O)[O-])c2C)C1 (stereo not given)	0	0	0	0	0	0
O=C1CCC/C1=c1\s/c(=C\c2cccnc2)c(=O)n1-c1ccccc1	-79	0	0	0	0	?
CC(=O)c1c(C)[nH]c(C(=O)Nc2nc(-c3ccc(Cl)cc3)cs2)c1C	?	?	0	0	0	?
Cn1c(=O)c2c(nc(NCc3ccc4c(c3)OCO4)n2Cc2ccc(F)cc2)n(C)c1=O	0	11µM	-	-	0	?
O=C(COC(=O)c1ccccc1C(=O)c1ccc(Cl)c([N+](=O)[O-])c1)NC1CCCCCC1	-	13µM	-	-	0	?
COc1ccccc1N1CCN(C(=O)c2[nH]c(C(F)(F)F)nc2-c2ccccc2)CC1	-64	-	0	?	-	0
CC1=C(C(=O)N2CCCCCC2)CC(CC(=O)NCC2CCCCC2)C(=O)N1CCCN1CCCC1=O (stereo not given)	0	-	0	0	-	0
COc1ccc(Cl)cc1NC(=O)CSc1cn(CC(=O)N2CCCCC2)c2ccccc12	-72	-	0	0	0	?
COc1ccc(C(=O)/C=C(\C)Nc2ccc3c(c2)OCO3)cc1	0	?	-	-	0	0
COc1ccc(CCNc2nc3c(c(=O)n(C)c(=O)n3C)n2Cc2ccc(F)cc2)cc1OC	-90	-	?	0	0	16µM
CCCCN(CCCC)S(=O)(=O)c1ccc(C(=O)Nc2nnc(COC)o2)cc1	-	?	?	?	0	0
O=c1[nH]c2ccccc2n1CCCOc1ccccc1	0	0	0	?	0	0
O=C(CSc1ccccn1)N1CCN(c2cccc(Cl)c2)CC1	-73	0	-	-	0	0
O=C(N/N=C/c1ccc[nH]1)c1cc2ccccc2cc1O	-99	?	0	0	?	0
O=C1CC(N2CCc3ccccc32)C(=O)N1c1ccccc1 (stereo not given)	0	0	0[7.34 µM]	0[7.34 µM]	0	0
CCOc1ccc(NC(=O)c2cccc3ccccc23)cc1	0	?	-	-	0	0
Cn1c(=O)c2c(-c3ccccc3)n(-c3cc(Cl)c([N+](=O)[O-])cc3O)cc2n(C)c1=O	0	-	0	0	-	0
COc1cc(C(=O)Nc2ccc(S(=O)(=O)N3CCCCC3C)cc2)cc(OC)c1OC (stereo not given)	?	13µM	-	-	0	0
O=c1c(-c2cccc(Cl)c2)nc2cncnc2n1-c1ccccc1	-	-	-	-	-	0
SMILES	HCMV antiviral	HCV inh	Vaccinia mCherry	Vaccinia Venus	Sm TGR inh	FMDV antiviral
COc1ccc(CCNc2ncnc3c2c(-c2ccccc2)cn3-c2cccc(Cl)c2)cc1OC	0	-	0	0	0	25µM
CCCCCC(CC(=O)NO)C(=O)NC(C(=O)N1CCCC1CO)C(C)C (stereo not given)	-69.1	?	0	0	0	0
CCOC(=O)C(=Cc1cn(C)c2ccc(S(=O)(=O)N(C)C)cc12)C(=O)OCC	0	0	0	0	0	31.6µM
COc1cccc(C(=O)NC(=S)Nc2ccc3oc(=O)ccc3c2)c1	0	0	0	0	0	0
N#Cc1cc(C#N)c(N2CCN(c3cccc(Cl)n3)CC2)nc1N	0	11µM	-	-	0	0
Cc1ccc(-c2c3c(=O)n(C)c(=O)n(C)c3cn2Cc2ccccc2)cc1	0	0	-	-	44.7µM	0
CCN(C(=O)c1c(-c2ccccc2Cl)noc1C)C1CCCCC1	?	?	0	0	0	0
